Only some compounds are listed: those with a hit (about 2.6% of all), similar ones and a draw of the others.
LGR2 inh: blocks bursicon-induced cAMP signaling via Drosophila LGR2 | 380,000 tested, 0.35% active | HEK293 LGR2, CRE-luciferase, bursicon-stimulated, 4 h | inhibition, % at 9.99 µM | AID 720647;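 active = drop in luminescence signal, shown as inhibition above about 50% in the replicate tests, limit read from the data, passing the limit was not always enough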;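 also: agonist challenge used bursicon conditioned medium at about half maximal strength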
TWEAK Fn14 block: blocks TWEAK-Fn14 interaction in a reporter cell assay. TWEAK-stimulated Fn14 reporter cells, luciferase luminescence, 8 h. AID 1159606. 360,000 tested, 2% active. inhibition, % at 10 µM; in the data active = inhibition above about 50%
EWS-Fli block: inhibitors of EWS/Fli oncoprotein transcriptional activity; inhibition, % at 12.6 µM; A673 NR0B1-luciferase reporter, viability-normalised; 350,000 tested, 0.67% active;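 active = mean inhibition of at least 50% after viability correction, with every replicate also passing that limit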;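 also: firefly luciferase signal divided by Alamar Blue viability fluorescence both relative to DMSO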
LMP1 NFkB inh: Epstein-Barr LMP1 NF-kappaB reporter inhibition; inhibition, % at 12.5 µM; LMP1-induced NF-kappaB luciferase reporter cells, luminescence; 350,000 tested, 0.69% active; in the data active = inhibition above about 41%;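 also: 0% = neutral control wells and 100% = reference inhibitor control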
TROY NFkB inh: TROY signaling inhibition. inhibition, % at 10 µM. AID 1347056. 360,000 tested, 0.98% active. Q293 LMP1-TROYcd NF-kB luciferase reporter, 4 h;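 active = compounds whose plate-normalised and pattern-corrected inhibition of the luciferase reporter signal at the single screening dose is 50% or more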
An asterisk follows results filed as active; x = no result shown.

SMILES	LGR2 inh	TWEAK Fn14 block	EWS-Fli block	LMP1 NFkB inh	TROY NFkB inh
CCCCN1C(=O)c2ccc(C(=O)Nc3cccc(C)c3C)cc2C1=O	x	-19.1	x	-0.9	-40.4
CC(C)(C)OC(=O)NCC(=O)Oc1cc2oc(=O)cc(-c3ccccc3)c2cc1Cl	15.6	80.3*	-1.2	7.9	48.4
COc1ccc2c(c1)[C@H]1[C@H](CO2)[C@H](c2ccccc2)[C@]2(C)C(=O)Nc3ccc(C)cc3C(=O)N12	x	11.4	25.5	-47.9	8.1
Cc1ccc(S(=O)(=O)N(C)C[C@@H]2OCCCC[C@H](C)Oc3ccc(NS(=O)(=O)c4c(C)noc4C)cc3C(=O)N([C@@H](C)CO)C[C@@H]2C)cc1	-5.2	x	11.7	x	x
c1ccc(CNc2ncnc3c2cnn3-c2ccccc2)cc1	x	22.9	x	5.6	-50.7
C[C@H]1CN([C@@H](C)CO)C(=O)c2cc(NC(=O)NC3CCCCC3)ccc2O[C@H]1CN(C)S(=O)(=O)c1cn(C)cn1	-0.6	x	-7.0	x	x
COC(=O)c1sccc1NC(=O)Nc1ccc(C(C)=O)cc1	-52.8	59.1*	-1.5	-10.3	36.7
CN(C)S(=O)(=O)c1ccc(-c2csc(N/N=C/c3ccco3)n2)cc1	101.9*	103.9*	9.2	24.5	70.8*
COc1ccc(S(=O)(=O)N2CCOc3ccccc32)cc1	3.6	5.8	55.8*	2.3	0.5
OC(CSc1ccccc1Cl)CN1CCN(c2ccccc2F)CC1 (configuration not stated)	-6.4	31.6	x	0.5	63.5*
COC(=O)c1ccc2nc(-c3ccc(Cl)cc3)c(Cc3ccc(OC)cc3C)n2c1	-8.9	81.5*	-21.8	x	51.3*
O=C(Nc1cccc(Cl)c1N1CCCCC1)c1ccc2c(c1)OCCO2	x	-15.3	x	-3.6	2.5
O=C(Nc1ccc2c(c1)nc1n2CCSC1)c1ccco1	x	48.5	x	45.1*	-10.8
COc1ccc(C(=O)N2CC(=O)Nc3ccccc32)cc1S(=O)(=O)N1CCCC1	21.1	-22.0	-4.3	43.2*	-13.2
CCCC#Cc1cnc2c(c1)C(=O)N([C@H](C)CO)C[C@@H](C)[C@H](CN(C)C(=O)c1ccc(F)cc1)O2	13.2	x	2.5	x	x
O=C1C2C3C=CC(C4CC34)C2C(=O)N1/N=C/c1ccc([N+](=O)[O-])o1 (configuration not stated)	25.9	89.6*	20.5	-94.0	20.2
COc1cccc(CN2CC3(CN(CC4CCOCC4)C3)c3c([nH]c4cc(OC)ccc34)[C@H]2CO)c1	17.1	x	1.1	x	x
CC(NC(=O)COC(=O)c1cccs1)c1ccccc1 (configuration not stated)	-9.8	29.6	-13.5	-2.5	12.1
C[C@@H]1CN([C@H](C)CO)S(=O)(=O)c2ccc(C#Cc3ccccc3)cc2O[C@H]1CN(C)S(=O)(=O)c1cn(C)cn1	11.4	x	4.1	x	x
CCCNC(=O)N1C[C@@H](O)COC[C@H]2O[C@@H](CC(=O)N[C@@H]3CCN(Cc4ccccc4)C3)CC[C@@H]21	0.5	x	4.7	x	x
CO[C@@H]1CN(C)C(=O)c2ccc(NC(C)=O)cc2OC[C@@H](C)N(C(=O)c2cccnc2)C[C@@H]1C	-1.5	x	0.9	x	x
COC(=O)c1ccc(C(NC(=O)c2cccnc2)NC(=O)c2cccnc2)cc1	7.7	59.2*	-2.0	2.6	32.1
C[C@@H]1CN([C@H](C)CO)S(=O)(=O)c2ccc(C#C[C@@H](C)O)cc2O[C@H]1CN(C)C(=O)Nc1ccccc1	6.5	x	-3.7	x	x
O=C(C[C@@H]1C[C@@H]2c3cc(NC(=O)c4cccnc4)ccc3O[C@@H]2[C@H](CO)O1)NCc1ccccc1F	-8.8	x	11.0	x	x
COc1ccc(NC(=O)c2oc3ccc(S(=O)(=O)N4CCC5(CC4)OCCO5)cc3c2C)cc1	7.3	52.9*	x	1.5	28.6
SMILES	LGR2 inh	TWEAK Fn14 block	EWS-Fli block	LMP1 NFkB inh	TROY NFkB inh
CC(C)=CCN(C(=O)C#Cc1ccccc1)[C@H](CO)c1ccccc1	x	x	41.9	x	x
O=C(O)c1ccc(N/N=C/C=C/c2ccccc2)cc1	-42.5	63.1*	-25.0	-28.7	-50.6
O=c1[nH]cnc2c1ncn2[C@@H]1O[C@H](CO)[C@@H](O)[C@H]1O	-8.0	-21.9	-7.5	80.5*	4.5
Cc1c(C)c2ccc(OCC(=O)Nc3ccccn3)cc2oc1=O	21.3	81.7*	37.1	28.2	36.4
CC(C)C[C@@H](CN1CCCC1CN1C(=S)NC[C@@H]1Cc1ccc(O)cc1)N1C[C@H](Cc2ccc(O)cc2)N(CCc2ccccc2)C1=S (some centres not stated)	6.1	64.6*	7.3	7.4	24.9
C[N+](C)(C)CCC(=O)N1C/C(=C/c2ccccc2)C(=O)/C(=C\c2ccccc2)C1	9.0	27.9	57.5*	-41.7	9.5
COC(=O)c1cc(Cl)c(NC(=O)c2ccc(C(C)(C)C)cc2)cc1OC	-4.2	-6.1	x	11.1	-1.8
CCN(CC)S(=O)(=O)c1ccc(NC(=O)Nc2cccc(C(F)(F)F)c2)cc1	x	76.4*	x	26.8	57.6*
O=C(/C=C/c1cccnc1)c1ccccc1O	2.9	-12.7	15.9	7.0	-22.6
Oc1ccccc1-c1n[nH]c(-c2ccccc2O)n1	-93.4	76.7*	-47.5	-3.9	-2.2
Cc1cccc(C(=O)Nc2ccc(NC(=O)CN3CCOCC3)cc2)c1	9.8	1.5	-7.7	-0.3	-4.3
CCOC(=O)C1=C[C@@H](C2CCCCC2)N(S(=O)(=O)c2ccc([N+](=O)[O-])cc2)[C@H]1c1ccccc1	7.7	74.7*	14.9	x	-9.2
Cc1ccc(-c2n[nH]c(=O)c3ccccc23)cc1S(=O)(=O)N(C)C	-2.5	22.1	0.5	1.1	5.4
CCOC(=O)c1sc(NC(=O)c2cc3ccccc3o2)nc1C	-68.7	-13.2	87.0*	1.7	-40.4
Nc1c(C(=O)NCc2ccco2)c2nc3ccccc3nc2n1CCc1ccc(F)cc1	x	21.3	x	2.2	64.3*
O=S(=O)(N[C@@H]1CC[C@H](CCn2cc(Cc3ccccc3)nn2)O[C@@H]1CO)c1ccccc1F	-11.2	x	x	x	x
O=C(N/N=C/c1ccc(F)cc1)c1c(O)c2ccccc2[nH]c1=O	-17.3	42.2	-9.1	28.8	13.5
O=C(COc1ccccc1C(=O)NCc1ccccn1)Nc1ccc(Br)cc1	-5.9	-30.9	64.8*	-1.8	-23.7
CCN1CCN(CCNC(=O)c2ccc3c(c2)N(Cc2ccc(F)cc2)C(=O)/C(=C/c2ccccc2)S3)CC1	24.4	-51.8	-12.8	-61.3	1.2
CCCNC(=O)[C@H]1[C@H](CO)[C@H]2Cn3c(ccc(-c4ccccc4)c3=O)[C@@H]1N2C(=O)CC1CC1	-5.6	x	17.4	x	x
Cc1cc(C)cc(N=c2c([N+](=O)[O-])nn(-c3ccc4c(c3)OCCO4)n2O)c1	-3.2	24.7	-7.5	16.0	34.3
Cn1ncc2c(N3CCN(c4ccc(Cl)c(Cl)c4)CC3)ncnc21	-2.5	85.2*	13.7	-407.4	23.8
N#Cc1c(Oc2ccc3ccccc3c2)sc(C(=O)c2ccccc2)c1N	x	40.0	x	57.8*	4.8
Cc1ccn2c(Nc3ccccc3)c(-c3ccccn3)nc2c1	8.2	22.5	51.9*	58.9*	1.1
COc1cc(-c2ccc3oc(-c4ccsc4)cc(=O)c3c2)cc(OC)c1OC	64.1*	24.5	-6.8	22.8	19.8

Screening data (PubChem)
